Test results reported in PubChem BioAssay AID1159580 (chemical genetic matrix, 2015).
“And” between values parts separate entries of the source, which are not always exact repeats. Identical values can stand only once. The whole screen tested about 5,500 compounds, of which about 2,000 (36%) were called active. Roughly 18% stayed inconclusive and do not appear here. No stated cut-off is given here; in the data, active means normalized growth mostly below about 0.91 (no sharp cut-off); inconclusive means no clear call, values can overlap the other calls; inactive means mostly above about 0.92. This is one part of the list.

Experiment: chemical genetic growth profiling, strain panel (AID 1159580);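 further: tested at 20 µM; growth read once vehicle control cultures reached saturation at 30 °C; 1 = growth at the plate median or of vehicle wells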
Conditions: growth OD

Measured: normalized growth

COc1ccc(Cc2nccc3cc(OC)c(OC)cc23)cc1OC
inactive: S. cerevisiae deletion strains, locus YJR066W, strain TOR1, stronger effect = lower value 0.975 | S. cerevisiae deletion strains, locus YJR075W, strain HOC1, stronger effect = lower value 0.995 | S. cerevisiae deletion strains, locus YKL009W, strain mrt4, stronger effect = lower value 0.984 | S. cerevisiae deletion strains, locus YKL068W, stronger effect = lower value 0.999 | S. cerevisiae deletion strains, locus YKL085W, strain MDH1 (second series), stronger effect = lower value 0.991 | S. cerevisiae deletion strains, locus YKL085W, strain MDH1, stronger effect = lower value 0.991 | S. cerevisiae deletion strains, locus YKL160W, strain elf1, stronger effect = lower value 1.02 | S. cerevisiae deletion strains, locus YKL190W, strain CNB1, stronger effect = lower value 1.01 | S. cerevisiae deletion strains, locus YKR001C, strain vps1, stronger effect = lower value 0.961 | S. cerevisiae deletion strains, locus YKR026C, strain gcn3, stronger effect = lower value 1 | S. cerevisiae deletion strains, locus YKR091W, strain srl3, stronger effect = lower value 0.998 | S. cerevisiae deletion strains, locus YLL001W, strain dnm1, stronger effect = lower value 1.01 | S. cerevisiae deletion strains, locus YLL026W, stronger effect = lower value 1 | S. cerevisiae deletion strains, locus YLL041C, strain sdh2, stronger effect = lower value 1 | S. cerevisiae deletion strains, locus YLR027C, strain aat2, stronger effect = lower value 0.994 | S. cerevisiae deletion strains, locus YLR039C, strain RIC1, stronger effect = lower value 1 | S. cerevisiae deletion strains, locus YLR058C, strain SHM2, stronger effect = lower value 1.02 | S. cerevisiae deletion strains, locus YLR102C, strain apc9, stronger effect = lower value 0.988 | S. cerevisiae deletion strains, locus YLR113W, strain HOG1, stronger effect = lower value 0.975 | S. cerevisiae deletion strains, locus YLR221C, strain rsa3, stronger effect = lower value 1.01 | S. cerevisiae deletion strains, locus YLR258W, strain gsy2, stronger effect = lower value 1 | S. cerevisiae deletion strains, locus YLR262C, strain YPT6 (second series), stronger effect = lower value 1.01 | S. cerevisiae deletion strains, locus YLR262C, strain YPT6, stronger effect = lower value 1.01 | S. cerevisiae deletion strains, locus YLR268W, strain sec22, stronger effect = lower value 0.967 | S. cerevisiae deletion strains, locus YLR320W, strain mms22, stronger effect = lower value 1.01 | S. cerevisiae deletion strains, locus YLR330W, strain CHS5, stronger effect = lower value 1.01 | S. cerevisiae deletion strains, locus YLR342W, strain FKS1 (second series), stronger effect = lower value 0.996 | S. cerevisiae deletion strains, locus YLR342W, strain FKS1, stronger effect = lower value 1.01 | S. cerevisiae deletion strains, locus YLR357W, strain rsc2, stronger effect = lower value 0.972 | S. cerevisiae deletion strains, locus YLR370C, strain arc18, stronger effect = lower value 0.992 | S. cerevisiae deletion strains, locus YLR371W, strain rom2, stronger effect = lower value 0.999 | S. cerevisiae deletion strains, locus YLR384C, strain iki3, stronger effect = lower value 1 | S. cerevisiae deletion strains, locus YLR418C, strain cdc73, stronger effect = lower value 0.933 | S. cerevisiae deletion strains, locus YML016C, strain PPZ1, stronger effect = lower value 1.01 | S. cerevisiae deletion strains, locus YML032C, strain rad52, stronger effect = lower value 0.977 | S. cerevisiae deletion strains, locus YML120C, strain ndi1, stronger effect = lower value 1 | S. cerevisiae deletion strains, locus YML124C, strain tub3, stronger effect = lower value 0.988 | S. cerevisiae deletion strains, locus YMR058W, strain fet3, stronger effect = lower value 1.01 | S. cerevisiae deletion strains, locus YMR078C, strain ctf18, stronger effect = lower value 0.991 | S. cerevisiae deletion strains, locus YMR125W, strain sto1, stronger effect = lower value 0.994 | S. cerevisiae deletion strains, locus YMR129W, stronger effect = lower value 0.998 | S. cerevisiae deletion strains, locus YMR205C, strain PFK2, stronger effect = lower value 1.02 | S. cerevisiae deletion strains, locus YMR223W, strain ubp8, stronger effect = lower value 0.987 | S. cerevisiae deletion strains, locus YMR231W, strain pep5, stronger effect = lower value 1.01 | S. cerevisiae deletion strains, locus YMR307W, strain GAS1, stronger effect = lower value 0.988 and 0.997 | S. cerevisiae deletion strains, locus YNL067W, strain RPL9B, stronger effect = lower value 1.01 | S. cerevisiae deletion strains, locus YNL071W, strain lat1, stronger effect = lower value 1 | S. cerevisiae deletion strains, locus YNL128W, strain TEP1, stronger effect = lower value 1.01 and 0.977 | S. cerevisiae deletion strains, locus YNL153C, strain GIM3, stronger effect = lower value 1.01 | S. cerevisiae deletion strains, locus YNL175C, strain NOP13, stronger effect = lower value 0.988 | S. cerevisiae deletion strains, locus YNL183C, strain NPR1, stronger effect = lower value 0.946 | S. cerevisiae deletion strains, locus YNL197C, strain WHI3, stronger effect = lower value 0.996 | S. cerevisiae deletion strains, locus YNL209W, strain ssb2, stronger effect = lower value 1 | S. cerevisiae deletion strains, locus YNL224C, strain SQS1, stronger effect = lower value 0.993 | S. cerevisiae deletion strains, locus YNL233W, strain BNI4, stronger effect = lower value 1.02 | S. cerevisiae deletion strains, locus YNL248C, strain rpa49, stronger effect = lower value 0.992 | S. cerevisiae deletion strains, locus YNL250W, strain rad50, stronger effect = lower value 0.985 | S. cerevisiae deletion strains, locus YNL271C, strain bni1, stronger effect = lower value 0.982 | S. cerevisiae deletion strains, locus YNL298W, strain CLA4, stronger effect = lower value 0.999 | S. cerevisiae deletion strains, locus YNL307C, strain MCK1, stronger effect = lower value 0.98 | S. cerevisiae deletion strains, locus YNL322C, strain KRE1 (second series), stronger effect = lower value 1.01 | S. cerevisiae deletion strains, locus YNR049C, strain mso1, stronger effect = lower value 0.999 | S. cerevisiae deletion strains, locus YNR052C, strain pop2, stronger effect = lower value 0.986 | S. cerevisiae deletion strains, locus YOL006C, strain TOP1, stronger effect = lower value 1.02 | S. cerevisiae deletion strains, locus YOL012C, strain htz1 1.11 | S. cerevisiae deletion strains, locus YOL147C, strain pex11, stronger effect = lower value 0.988 | S. cerevisiae deletion strains, locus YOR001W, strain rrp6, stronger effect = lower value 0.965 | S. cerevisiae deletion strains, locus YOR061W, strain CKA2, stronger effect = lower value 1.01 | S. cerevisiae deletion strains, locus YOR069W, strain VPS5, stronger effect = lower value 1.01 | S. cerevisiae deletion strains, locus YOR070C, strain gyp1, stronger effect = lower value 0.999 | S. cerevisiae deletion strains, locus YOR080W, strain dia2, stronger effect = lower value 0.997 | S. cerevisiae deletion strains, locus YOR083W, strain WHI5 (second series), stronger effect = lower value 1 | S. cerevisiae deletion strains, locus YOR083W, strain WHI5, stronger effect = lower value 1.03 | S. cerevisiae deletion strains, locus YOR106W, strain vam3, stronger effect = lower value 1.02 | S. cerevisiae deletion strains, locus YOR136W, strain idh2, stronger effect = lower value 0.998 | S. cerevisiae deletion strains, locus YOR144C, strain elg1, stronger effect = lower value 1 | S. cerevisiae deletion strains, locus YOR184W, strain ser1, stronger effect = lower value 0.984 | S. cerevisiae deletion strains, locus YOR231W, strain MKK1, stronger effect = lower value 0.984 | S. cerevisiae deletion strains, locus YOR265W, strain rbl2, stronger effect = lower value 1 | S. cerevisiae deletion strains, locus YOR270C, strain vph1, stronger effect = lower value 0.998 | S. cerevisiae deletion strains, locus YOR290C, strain snf2, stronger effect = lower value 0.993 | S. cerevisiae deletion strains, locus YOR316C, strain cot1, stronger effect = lower value 1 | S. cerevisiae deletion strains, locus YPL051W, strain arl3, stronger effect = lower value 0.998 | S. cerevisiae deletion strains, locus YPL055C, strain LGE1, stronger effect = lower value 0.983 | S. cerevisiae deletion strains, locus YPL078C, strain atp4, stronger effect = lower value 0.998 | S. cerevisiae deletion strains, locus YPL106C, strain sse1, stronger effect = lower value 1 | S. cerevisiae deletion strains, locus YPL240C, strain hsp82, stronger effect = lower value 1.01 | S. cerevisiae deletion strains, locus YPL241C, strain CIN2, stronger effect = lower value 1.01 | S. cerevisiae deletion strains, locus YPL256C, strain CLN2, stronger effect = lower value 1.02 | S. cerevisiae deletion strains, locus YPR119W, strain clb2, stronger effect = lower value 0.99 | S. cerevisiae deletion strains, locus YPR141C, strain kar3, stronger effect = lower value 0.988 | S. cerevisiae deletion strains, locus YPR163C, strain tif3, stronger effect = lower value 0.974 | S. cerevisiae deletion strains, locus YPR167C, strain met16, stronger effect = lower value 0.991 | S. cerevisiae deletion strains, strain wtn01, stronger effect = lower value 0.985 | S. cerevisiae strains, strain wild type, stronger effect = lower value 1.01
